Results reported in PubChem BioAssay (NCATS).
Results filed as inconclusive are left out. Calls of active or inactive are those of the source. The call rests on the fitted dose curve; in most records, active means well fitted curve in the direction sought with a large enough effect; inconclusive means small, poorly fitted or top-dose-only effect, or another doubt; inactive means no such curve, though single readings can be large; an effect the other way counts as inactive or inconclusive.

Assays:
[1] = Cell Viability - LYMP2-013 (AID 970); further: series mostly up to about 92 µM; nearly all actives have a fitted effect of over 55% in size
In short: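 qHTS; 2500 lymphoblastoid cells/well; 5 hr 37 C settle; cpd 24 hr 37 C; CellTiter-Glo, 30 min RT; luminescence. AC50 = Hill fit.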

[2] = Cell Viability - LYMP2-015 (AID 971); further: nearly all actives have a fitted effect of over 55% in size
In short: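 Luminescent ATP read-out (CellTiter-Glo) served as the viability measure after lymphoblastoid cells were exposed to compounds for 24 hours at 37 C. Concentration-response data were fitted with the Hill equation to give AC50.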

[3] = Cell Viability - LYMP2-017 (AID 972); further: series mostly up to about 92 µM; nearly all actives have a fitted effect of over 55% in size
In short: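 2500 cells/well, 5 h 37 C; cpd 24 h 37 C in complete medium; CellTiter-Glo, 30 min RT; luminescence (ATP). AC50 via Hill fit, qHTS.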

[4] = Cell Viability - LYMP2-019 (AID 973); further: nearly all actives have a fitted effect of over 55% in size
In short: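 Luminescent ATP read-out (CellTiter-Glo, 30 min room temperature) served as the viability measure after 24 hr treatment of lymphoblastoid cells at 37 C. Concentration-response data were fitted to the Hill equation for AC50.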

[5] = Cell Viability - LYMP2-021 (AID 974)
In short: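 Plate 2500 lymphoblastoid cells per well and incubate 5 hr at 37 C. Add compounds over a concentration range and incubate 24 hr at 37 C. Add CellTiter-Glo, wait 30 min at room temperature, read luminescence.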

[6] = Cell Viability - LYMP2-023 (AID 975)
In short: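 2500 cells/well, 5 hr 37 C; cpd 24 hr 37 C; CellTiter-Glo, 30 min RT; luminescence. qHTS conc-response, Hill fit -> AC50. Pos ctrl tetraoctylammonium bromide.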

[7] = Cell Viability - LYMP2-025 (AID 976); further: series mostly up to about 92 µM
In short: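 Seed 2500 LYMP2-025 cells/well; 5 hr at 37 C; add compound; 24 hr at 37 C; add CellTiter-Glo; 30 min RT; read luminescence. AC50 from Hill-modelled concentration-response.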

[8] = Cell Viability - LYMP2-002 (AID 977);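 further: series mostly up to about 92 µM; compound exposure lasted 24 h at 37 °C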
In short: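 Cytotoxicity is scored as concentration-dependent loss of cellular ATP in a human lymphoblastoid line after 24 hr compound treatment at 37 C. AC50 is obtained by modelling concentration-response data with the Hill equation.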

[9] = Cell Viability - LYMP2-007 (AID 979);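 further: cells exposed to compound for 24 h before reading; nearly all actives have a fitted effect of over 60% in size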
In short: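 Luminescent ATP signal (CellTiter-Glo) serves as the viability read-out after 24 hr compound treatment of lymphoblastoid cells in complete medium at 37 C. Concentration-response data were fitted to the Hill equation to give AC50 values.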

[10] = Cell Viability - LYMP2-008 (AID 980); further: nearly all actives have a fitted effect of over 60% in size
In short: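 qHTS, human lymphoblastoid line, 2500 cells/well; 5 hr preincubation, 24 hr compound, 37 C. CellTiter-Glo ATP luminescence. AC50 via Hill equation. Tetraoctylammonium bromide positive control.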

[11] = Cell Viability - LYMP2-010 (AID 981); further: nearly all actives have a fitted effect of over 55% in size
In short: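 Luminescent ATP signal (CellTiter-Glo) served as the viability read-out. Cells of the human lymphoblastoid line were treated with compound over a concentration range for 24 hours at 37 C, and AC50 values came from Hill-equation modeling.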

[12] = Cell Viability - LYMP2-012 (AID 982)
[13] = Cell Viability - LYMP2-014 (AID 983); further: series mostly up to about 92 µM; nearly all actives have a fitted effect of over 50% in size
In short: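 Luminescent ATP signal (CellTiter-Glo, 30 min at room temperature) serves as the viability read-out after 24 hr compound exposure at 37 C. Cells were seeded at 2500 per well and settled 5 hr beforehand.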

[14] = Cell Viability - LYMP2-016 (AID 984); further: nearly all actives have a fitted effect of over 55% in size
In short: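 Cells were seeded at 2500 per well and rested 5 hr before a 24 hr compound exposure at 37 C. Viability was then gauged as cellular ATP by luciferase luminescence, with AC50 values fitted to the Hill equation.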

[15] = Cell Viability - LYMP2-018 (AID 985); further: nearly all actives have a fitted effect of over 50% in size
In short: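 Luminescent ATP signal (CellTiter-Glo, read after 30 min at room temperature) reports viable cells after 24 hr compound treatment at 37 C. Concentration-response data were fitted to the standard Hill equation for AC50.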

[16] = Cell Viability - LYMP2-020 (AID 986)
In short: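 Luminescent ATP signal (CellTiter-Glo, 30 min at room temperature) is the read-out after 24 h compound treatment of lymphoblastoid cells at 37 C. AC50 values come from Hill-equation fits across concentrations.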

[17] = Cell Viability - LYMP2-022 (AID 987); further: nearly all actives have a fitted effect of over 55% in size
In short: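 qHTS: human lymphoblastoid cells 2500/well; 5 hr 37 C; cpd added; 24 hr 37 C; CellTiter-Glo, 30 min RT; luminescence. AC50 via Hill fit; tetraoctylammonium bromide positive ctrl.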

[18] = Cell Viability - LYMP2-024 (AID 988); further: nearly all actives have a fitted effect of over 60% in size
In short: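 Steps: seed 2500 cells/well, 5 hr 37 C; add compound, 24 hr 37 C; add CellTiter-Glo, 30 min room temperature; read luminescence. AC50 derived by Hill modelling of concentration-dependent ATP loss.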

[19] = Cell Viability - LYMP1-002 - Assay at 24 hr (AID 993)
In short: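 Cells plated 2500/well, 5 hr 37 C; compounds added, 24 hr 37 C; CellTiter-Glo added, 30 min RT; luminescence read. Tetraoctylammonium bromide positive control. Hill-equation AC50.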

[20] = biological target: Alpha-galactosidase A (Homo sapiens) (UniProt P06280); assay: Counterscreen for Glucocerebrosidase Inhibitors: qHTS Assay for Human alpha-Galactosidase at pH 4.5 (AID 992)
Chain of Alpha-galactosidase A (Homo sapiens) (P06280 whole entry, looked up): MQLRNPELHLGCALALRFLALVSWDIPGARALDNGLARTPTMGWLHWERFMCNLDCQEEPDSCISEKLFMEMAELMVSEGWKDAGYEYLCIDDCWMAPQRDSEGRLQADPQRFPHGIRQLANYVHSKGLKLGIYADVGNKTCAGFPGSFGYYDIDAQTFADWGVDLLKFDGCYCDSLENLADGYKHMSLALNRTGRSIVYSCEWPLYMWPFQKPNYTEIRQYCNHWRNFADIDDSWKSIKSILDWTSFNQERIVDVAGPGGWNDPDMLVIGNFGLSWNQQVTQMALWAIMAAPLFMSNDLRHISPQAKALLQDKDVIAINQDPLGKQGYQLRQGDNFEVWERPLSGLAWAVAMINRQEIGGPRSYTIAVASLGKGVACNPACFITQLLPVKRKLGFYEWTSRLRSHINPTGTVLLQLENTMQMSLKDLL
In short: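 Human enzyme (2 nM) with 80 uM 4-methylumbelliferyl alpha-D-galactopyranoside in 50 mM citric acid, 0.005% Tween-20, pH 4.5, 20 min at room temperature. Compounds 0.7 nM–77 uM; fluorescence Ex 365/Em 440 after pH 10 stop; AC50 from Hill fits.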

Measured: outcome

O=C(O)CCCCC1CCSS1 (stereo not drawn)
inactive: [1] | [2] | [3] | [4] | [5] | [6] | [7] | [8] | [9] | [10] | [11] | [12] | [13] | [14] | [15] | [16] | [17] | [18] | [19]

COc1ccc(O)cc1
inactive: [1] | [2] | [3] | [4] | [5] | [6] | [7] | [8] | [9] | [10] | [11] | [12] | [13] | [14] | [15] | [16] | [17] | [18] | [19]

CC(=O)NS(=O)(=O)c1ccc(N)cc1
inactive: [1] | [2] | [3] | [4] | [5] | [6] | [7] | [8] | [9] | [10] | [11] | [12] | [13] | [14] | [15] | [16] | [17] | [18] | [19]

Cc1cc(C)nc(NS(=O)(=O)c2ccc(N)cc2)n1
inactive: [1] | [2] | [3] | [4] | [5] | [6] | [7] | [8] | [9] | [10] | [11] | [12] | [13] | [14] | [15] | [16] | [17] | [18] | [19]

CCCCOC(=O)c1ccc(N)cc1
inactive: [1] | [2] | [3] | [4] | [5] | [6] | [7] | [8] | [9] | [10] | [11] | [12] | [13] | [14] | [15] | [16] | [17] | [18] | [19]

NC(=O)CC[C@@H](N)C(=O)O
inactive: [20]

CCCCCCCC(=O)OCC(COC(=O)CCCCCCC)OC(=O)CCCCCCC
inactive: [1] | [2] | [3] | [4] | [5] | [6] | [7] | [8] | [9] | [10] | [11] | [12] | [13] | [14] | [15] | [16] | [17] | [18] | [19]

Cc1c(N(C)C)c(=O)n(-c2ccccc2)n1C
inactive: [1] | [2] | [3] | [4] | [5] | [6] | [7] | [8] | [9] | [10] | [11] | [12] | [13] | [14] | [15] | [16] | [17] | [18] | [19]

CN1C(C)(C)CCCC1(C)C
inactive: [20]

Nc1ccc(S(=O)(=O)c2ccc(N)cc2)cc1
inactive: [1] | [2] | [3] | [4] | [5] | [6] | [7] | [8] | [9] | [10] | [11] | [12] | [13] | [14] | [15] | [16] | [17] | [18] | [19]

CC(=O)OCC(COC(C)=O)OC(C)=O
inactive: [1] | [2] | [3] | [4] | [5] | [6] | [7] | [8] | [9] | [10] | [11] | [12] | [13] | [14] | [15] | [16] | [17] | [18] | [19]

O=C1c2cccc(O)c2C(=O)c2c(O)cccc21
inactive: [1] | [5] | [9] | [10] | [16] | [17] | [18] | [19]

CC1CC(OC(=O)c2ccccc2O)CC(C)(C)C1 (stereo not drawn)
inactive: [1] | [2] | [3] | [4] | [5] | [6] | [7] | [8] | [9] | [10] | [11] | [12] | [13] | [14] | [15] | [16] | [17] | [18] | [19]

CC(=O)Nc1ccccc1
inactive: [1] | [2] | [3] | [4] | [5] | [6] | [7] | [8] | [9] | [10] | [11] | [12] | [13] | [14] | [15] | [16] | [17] | [18] | [19]

O=C1C(c2[nH]c3ccccc3c2O)=Nc2ccccc21
inactive: [1] | [2] | [3] | [4] | [5] | [6] | [7] | [8] | [9] | [10] | [11] | [12] | [13] | [14] | [15] | [16] | [17] | [18] | [19]

CCCC(O)C(CC)CO (stereo not drawn)
inactive: [1] | [2] | [3] | [4] | [5] | [6] | [7] | [8] | [9] | [10] | [11] | [12] | [13] | [14] | [15] | [16] | [17] | [18] | [19]

CC(=O)Nc1ccc(C(=O)O)cc1
inactive: [1] | [3] | [4] | [5] | [6] | [7] | [8] | [9] | [10] | [11] | [12] | [13] | [14] | [15] | [16] | [17] | [18] | [19]

C=CCNC(N)=S
inactive: [1] | [2] | [3] | [4] | [5] | [6] | [7] | [8] | [9] | [10] | [11] | [12] | [13] | [14] | [15] | [16] | [17] | [18] | [19]

O=C(c1ccccc1)C(O)c1ccccc1 (stereo not drawn)
inactive: [1] | [2] | [3] | [4] | [5] | [6] | [7] | [8] | [9] | [10] | [11] | [12] | [13] | [14] | [15] | [16] | [17] | [18] | [19]

Cc1cc(=O)[nH]c(=S)[nH]1
inactive: [1] | [2] | [3] | [4] | [5] | [6] | [7] | [8] | [9] | [10] | [11] | [12] | [13] | [14] | [15] | [16] | [17] | [18] | [19]

FC(F)(F)C(Cl)Br (stereo not drawn)
inactive: [1] | [2] | [3] | [4] | [5] | [6] | [7] | [8] | [9] | [10] | [11] | [12] | [13] | [14] | [15] | [16] | [17] | [18] | [19]

CCCCCC(N)=O
inactive: [1] | [2] | [3] | [4] | [5] | [6] | [7] | [8] | [9] | [10] | [11] | [12] | [13] | [14] | [15] | [16] | [17] | [18] | [19]

CC(=O)Nc1cccc(O)c1
inactive: [1] | [2] | [3] | [4] | [5] | [6] | [7] | [8] | [9] | [10] | [11] | [12] | [13] | [14] | [15] | [16] | [17] | [18] | [19]

CCN(CC)C(=O)c1cccc(C)c1
inactive: [1] | [2] | [3] | [4] | [5] | [6] | [7] | [8] | [9] | [10] | [11] | [12] | [13] | [14] | [15] | [16] | [17] | [18] | [19]
